ClpP mod – qHTS Assay for Activators of ClpP; purified B. subtilis ClpP, FRET peptide cleavage, 20 min; Potency, µM (highest dose often 57.5 µM), for inactives: at the top dose activity change, negative = active; 340,000 tested, 1.9% active; AID 651965, 2013; active means well fitted falling curve with a large enough effect; inconclusive means small, poorly fitted or top-dose-only effect; inactive means no such curve, though single readings can be large or run the other way; further: potency means the concentration at half of the fitted maximal effect; the source files actives as falling curves though it sought activators and does not explain the sign; nearly all actives have a fitted effect of over 65% in size
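Purified B. subtilis ClpP, 10 microg/mL final in Tris/HCl pH8 with KCl, BSA, glycerol and Tween-20, cleaved an Abz/nitrotyrosine-quenched decapeptide. Fluorescence (ex 320, em 430) was read at 0 and 20 min at room temperature. Delta was normalized to 5.8 microM ADEP and DMSO/no-enzyme controls.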
Rango dissoc inh – inhibitors of RanGTP-induced Rango-importin beta complex dissociation. O95149+P62826. Biochemical FRET Rango-importin beta, RanGTP-induced dissociation. Potency, µM (doses to about 46.1 µM), inactives show at the top dose activity change, negative = inhibition. 340,000 tested, 0.071% active; further: potency means the concentration at half of the fitted maximal effect; % of control where 0% means no effect; nearly all actives have a fitted effect of over 45% in size
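Rango FRET biosensor (snurportin-1 IBB flanked by N-terminal EYFP and C-terminal CFP10) at 0.1 uM, with 0.25 uM importin beta in PBS, 1mM DTT, 0.02% Tween-20, 0.1% BSA. 0.6 uM Ran, 2mM GTP and 0.2 uM RCC1 were then added for 45 min at room temperature. Inhibition read as loss of FRET rise.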
CBFb RUNX1 block – inhibitors of human CBF-beta and RUNX1 interaction; AlphaScreen CBFb-His/RUNX1-biotin binding, biochemical; Potency, µM (top dose mostly 59.8 µM), for the others: at the top dose activity, negative = inhibition, most hits filed as inhibitors; 230,000 tested, under 10 active; active means well fitted curve in the direction sought with a large enough effect; inconclusive means small, poorly fitted or top-dose-only effect, or effect the other way, or another doubt; inactive means no such curve, though single readings can be large or run the other way; further: % of control where 0% means no effect
Target sequence (Q01196 whole entry, looked up): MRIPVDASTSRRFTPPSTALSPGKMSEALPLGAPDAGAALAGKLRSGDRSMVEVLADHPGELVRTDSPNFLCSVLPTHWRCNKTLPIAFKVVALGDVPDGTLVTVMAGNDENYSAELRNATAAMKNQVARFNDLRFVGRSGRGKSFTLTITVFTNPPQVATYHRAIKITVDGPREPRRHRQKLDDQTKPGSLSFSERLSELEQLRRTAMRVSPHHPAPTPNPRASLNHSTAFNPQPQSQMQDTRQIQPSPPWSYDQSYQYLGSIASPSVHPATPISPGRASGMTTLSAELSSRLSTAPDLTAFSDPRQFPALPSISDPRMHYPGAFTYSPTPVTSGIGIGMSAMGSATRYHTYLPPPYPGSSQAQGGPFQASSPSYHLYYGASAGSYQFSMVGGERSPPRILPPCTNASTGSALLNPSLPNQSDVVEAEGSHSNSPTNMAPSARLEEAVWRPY
Target sequence (Q13951 whole entry, looked up): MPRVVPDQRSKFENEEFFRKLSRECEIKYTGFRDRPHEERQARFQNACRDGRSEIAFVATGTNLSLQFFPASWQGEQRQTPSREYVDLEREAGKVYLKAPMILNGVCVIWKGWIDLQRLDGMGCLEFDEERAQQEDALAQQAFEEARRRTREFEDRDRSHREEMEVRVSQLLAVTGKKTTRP
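CBF-beta (His) and RUNX1 (biotin), 30 nM each; 20 min preassociation; + compound, 15 min; + beads 50 ng each (Ni, streptavidin), 90 min; RT; AlphaScreen read.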
Rango complex inh – inhibitors of Rango-importin beta complex formation. Rango CFP/YFP FRET sensor + importin beta, 45 min. AID 540263. 340,000 tested, 0.031% active. Potency, µM (top dose mostly 92.2 µM), for inactives: top-dose inhibition of complex formation. Q14974;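 further: potency means the concentration at half of the fitted maximal effect; 0% = DMSO wells and 100% = buffer wells lacking importin beta; nearly all actives have a fitted effect of over 15% in size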
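Inhibition scored from the CFP 486 nm/YFP 530 nm FRET ratio 45 min after adding 0.125 microM importin beta to 50 nM Rango biosensor preincubated 5 min with compound (room temperature, PBS with DTT, Tween-20, BSA). No-importin wells as positive control.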
MBNL1-CUG inh – inhibitors of human MBNL1 binding to CUG repeat RNA; TR-FRET MBNL1-His/biotin-(CUG)12 binding, 665/545 ratio; Potency, µM (series often up to 57.5 µM), for the others: at the top dose activity change, negative = inhibition, actives largely listed as inhibitors; 280,000 tested, 0.036% active; AID 2675; active means well fitted inhibition curve with a large enough effect in the signal ratio, with a control signal flat, not every such curve was filed as active; inconclusive means small, poorly fitted or top-dose-only effect, or effect the other way, or a change in a side signal; inactive means no such curve, though single readings can be large or run the other way; the % refers to the signal ratio; further: potency means the concentration at half of the fitted maximal effect; on the % scale 0 is the no-effect control and ±100 the full control effect
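His-tagged MBNL1 binding to biotinylated (CUG)12 RNA was measured by TR-FRET using terbium anti-His antibody (0.055 ng/ul final) and streptavidin-XL665 (5 nM final). Compounds were titrated 92 nM to 58 uM; 60 min at room temperature.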
The depositor's hits bear a star; ? = inconclusive; · = not tested or not shown; [ ] = remark or other dose. Only a selection was taken, and hits are over-represented in it overall. Unless noted, the call rests on the fitted dose curve.

SMILES	ClpP mod	Rango dissoc inh	CBFb RUNX1 block	Rango complex inh	MBNL1-CUG inh
CCOc1ccc(NC(=O)CN2CCCN(Cc3cc(C)ccc3C)S2(=O)=O)cc1	-2%	·	·	·	·
CSc1cnc2c(=O)n(C)c(=O)[nH]c2n1	16µM*	-9%	-3%	-5%	?
O=C(c1nc2nc(-c3ccccc3)cc(C(F)(F)F)n2n1)N1CCOCC1	28µM*	-6%	13%	1%	?
Cc1cccc(OCCn2nnc3sc4c(c3c2=O)CCCC4)c1	1%	·	·	·	·
CSc1nc(Oc2ccc(=O)n(C)n2)nc(N(C)C)n1	-3%	-13%	9%	-2%	0%
CCc1ccc(N2CC(C(=O)N3CCN(c4ccccn4)CC3)CC2=O)cc1 (stereo unspecified)	28µM*	-1%	·	-1%	·
O=C(CN1CCN(c2ccc(O)cc2)CC1)Nc1cc([N+](=O)[O-])ccc1Cl	16µM*	-5%	10%	-6%	?
Cc1cc(C)cc(-n2ccnc2SCC(=O)O)c1	28µM*	7%	8%	-1%	-6%
CCCNC(=O)C1CCC(Cn2c(=O)c3sccc3n(CC(=O)Nc3ccccc3C)c2=O)CC1 (stereo unspecified)	-2%	·	·	·	·
CCN1CCN(CCCNC(=O)Cn2nc(C)n3c(cc4c(OC)cccc43)c2=O)CC1	19%	·	·	·	·
COc1ccc2cc(C(=O)NCc3ccco3)c(=Nc3ccc(C(=O)O)cc3)oc2c1	20µM*	-9%	6%	?	31%
CCOc1ccc2oc(C(=O)N3CCN(Cc4ccccc4)CC3)c(C)c2c1	·	8%	·	0%	-7%
CCc1nc(Nc2cccc(O)c2)c2oc3ccccc3c2n1	-11%	6%	·	5%	-2%
CCn1c2ccccc2c2cc(C3C(C#N)=C(C)NC(C)=C3C#N)ccc21	16µM*	-15%	0%	?	-3%
CCn1cc(C(=O)NCc2ccccc2)c(=O)c2cc(F)c(N3CCN(C(=O)c4ccco4)CC3)cc21	14µM*	-2%	-9%	-1%	4%
CC(C)(C)N1C(=O)c2ccc(C(=O)Nc3ccc(-c4nc5ccccc5[nH]4)cc3)cc2C1=O	?	1%	-3%	-1%	-13%
O=C1CCCc2c1[nH]c1ccccc21	-1%	0%	0%	?	2%
CCCNC(=O)C1CCN(c2nc(C)cc(C)n2)CC1	16µM*	-3%	0%	1%	0%
Cc1cc(NC(=O)c2ccc3c(c2)OCCO3)cc(-c2nc3ccccc3o2)c1O	0%	·	·	·	·
Fc1cccc(-c2cc3nc4c(c(N5CCOCC5)n3n2)CCCC4)c1	?	-10%	8%	8%	3%
COC(=O)c1ccc(C2C(C#N)=C(C)NC3=C2C(=O)CC(C)(C)C3)cc1 (stereo unspecified)	22µM*	-17%	10%	?	9%
COc1cccc(-c2csc(NC3OC(=O)c4c3ccc(OC)c4OC)n2)c1 (stereo unspecified)	·	13%	1%	0%	·
CC(NC(=O)CCSc1nc(-c2ccc3c(c2)OCO3)cc(C(F)(F)F)n1)c1ccccc1 (stereo unspecified)	32µM*	-6%	10%	8%	1%
O=C(Cc1cccs1)Nc1nnc(Cc2ccccc2)s1	1%	-23%	?	?	7%
CCN(CC)c1ccc(/C=C/c2ccc3ccccc3n2)cc1	-1%	·	·	·	·
SMILES	ClpP mod	Rango dissoc inh	CBFb RUNX1 block	Rango complex inh	MBNL1-CUG inh
Cc1ccc(N(CC(=O)Nc2ccccc2C(=O)NCc2ccco2)S(=O)(=O)c2ccccc2)cc1C	22µM*	3%	-12%	5%	1%
Cc1cc(C)c(OCC(=O)Nc2ccc(NC(=O)c3ccco3)cc2)c([N+](=O)[O-])c1	32µM*	-7%	2%	2%	8%[11.5 µM]
Cc1cc(=O)oc2cc(OC(C)C(=O)NC3CCCC3)ccc12 (stereo unspecified)	·	42%	·	5%	-7%
Fc1ccc(Sc2nc(-c3ccccc3)nnc2C(F)(F)F)cc1	-1%	-12%	8%	0%	-2%
COc1ccc(CCN2C(=O)c3oc4ccc(F)cc4c(=O)c3C2c2ccc(C(C)(C)C)cc2)cc1 (stereo unspecified)	-2%	·	·	·	·
O=C(NCc1ccc(Cl)cc1)c1nccnc1CO	·	-18%	·	0%	0%
Cc1cc(C)c(NC(=O)COc2ccc3c(C)cc(=O)oc3c2)c(C)c1	4%	·	·	·	·
COc1ccc(-c2cc(C(F)(F)F)c(C#N)c(SCC(=O)O)n2)cc1	·	-8%	1%	5%	?
Cc1nn(-c2ccccc2)c2sc(C(=O)OCc3nnc(-c4ccccc4)o3)cc12	14µM*	-6%	3%	-2%	-1%
COc1ccccc1Nc1nc(-c2ccc(F)cc2)c2c(n1)-c1ccccc1OC2	-10%	·	·	·	·
Cc1nn2c(N3CCCC3)cc(C(C)C)nc2c1-c1ccccc1	35µM*	9%	11%	7%	5%
O=C(NC1CCCCCC1)c1cc2ccccc2oc1=O	·	0%	·	1%	6%
Cc1oc2c(CN3CCCC3)c(O)ccc2c(=O)c1-c1ccc(Br)cc1	14µM*	-1%	0%	-2%	10%
Cc1cc(N2CCC(C)CC2)n2ncc(-c3ccccc3)c2n1	32µM*	17%	?	2%	-1%
COc1cc(OC)c(-c2nnc(-c3ccc(OC)c(OC)c3OC)o2)cc1OC	28µM*	10%	2%	-1%	4%
Cn1c(=N)n(CC(O)c2cccc3ccccc23)c2ccccc21 (stereo unspecified)	8.9µM*	6%	-2%	-3%	5%
COc1cc(/C=C/C(=O)OCC(=O)Nc2nnc(-c3ccccc3)o2)cc(OC)c1OC	18µM*	7%	·	0%	·
COc1ccc(OC)c(NC(=O)c2c(NC(=O)CNCc3ccco3)sc3c2CCC3)c1	16µM*	30%	-2%	0%	8%
CCCCNC(=O)C1CCN(c2nc(C)cc(C)n2)CC1	4%	21%	-4%	2%	4%
COc1ccc(-c2c3c(=O)n(C)c(=O)n(C)c3cn2-c2cc(OC)ccc2OC)cc1	28µM*	-7%	-21%	-4%	6%
COc1cc(NC(=O)CCN2CCN(CCO)CC2)cc(OC)c1	0%	15%	·	0%	7%
FC(F)(F)c1cc(-c2ccco2)nc(NCCc2ccccc2)n1	32µM*	-17%	17%	3%	-1%
CC(C)C1N=C2c3ccccc3N=C(SCC#N)N2C1=O (stereo unspecified)	13µM*	5%	-1%	-4%	4%
CC1(C)CC(=O)C2=C(C1)OC(N)=C(C#N)C21CCN(Cc2ccccc2)CC1	-15%	?	2%	?	0%
COc1ccccc1NC(=O)c1c(NC(=O)c2ccco2)sc2c1CCC2	?	21µM*	4%	?	3%
Cc1ccc(S(=O)(=O)c2nnn3c2nc(NC2CCCCCC2)c2sccc23)cc1C	-19%	·	·	·	·
COC(=O)c1c(NC(=O)c2cc3nc(-c4ccc(OC)cc4)cc(C(F)(F)F)n3n2)sc2c1CCCC2	28µM*	·	·	·	·

Screening data deposited in PubChem BioAssay by National Center for Advancing Translational Sciences (NCATS).
